BoNT F protease: BoNT F light chain protease inhibition; Multiplex microsphere protease cleavage assay, flow cytometry; inhibition, % at 10 µM; 360,000 tested, 0.22% active; in the data active = inhibition above about 35%, passing the limit was not always enough; inconclusive = no clear call, values can overlap the other calls; note: plate controls were buffer without enzyme for full effect and enzyme alone for no effect
BoNT-A LC inh2: inhibitors of Botulinum neurotoxin A light chain protease; multiplex microsphere protease substrate cleavage, flow cytometry; inhibition, % at 10 µM; AID 588499; 360,000 tested, 0.17% active; note: plate controls were buffer without enzyme for full effect and enzyme alone for no effect
BJeLR lethal: BJeLR cell viability loss; BJeLR (HRASV12) viability, CellTiter-Glo ATP luminescence, 48 h; inhibition, % (test concentration not listed); 300,000 tested, 0.17% active; AID 1554; in the data active = inhibition above about 50%; inconclusive = no clear call, values can overlap the other calls
BH1578 lux ind: quorum light induction in luxS cqsA deficient V. cholerae. V. cholerae BH1578 lux reporter, luminescence, 6 h. activation, % at 18.7 µM. 350,000 tested, 0.16% active. AID 588436; in the data active = activation mostly above about 9.7%, no sharp cut-off; inconclusive = no clear call, values can overlap the other calls; inactive = mostly below about 3.7%
Anthrax LF prot: inhibitors of Bacillus anthracis lethal factor protease. P15917. multiplex microsphere protease cleavage assay, LF. inhibition, % at 10 µM. 360,000 tested, 0.12% active; note: plate controls were buffer without enzyme for full effect and enzyme alone for no effect
Target sequence (P15917 whole entry, looked up): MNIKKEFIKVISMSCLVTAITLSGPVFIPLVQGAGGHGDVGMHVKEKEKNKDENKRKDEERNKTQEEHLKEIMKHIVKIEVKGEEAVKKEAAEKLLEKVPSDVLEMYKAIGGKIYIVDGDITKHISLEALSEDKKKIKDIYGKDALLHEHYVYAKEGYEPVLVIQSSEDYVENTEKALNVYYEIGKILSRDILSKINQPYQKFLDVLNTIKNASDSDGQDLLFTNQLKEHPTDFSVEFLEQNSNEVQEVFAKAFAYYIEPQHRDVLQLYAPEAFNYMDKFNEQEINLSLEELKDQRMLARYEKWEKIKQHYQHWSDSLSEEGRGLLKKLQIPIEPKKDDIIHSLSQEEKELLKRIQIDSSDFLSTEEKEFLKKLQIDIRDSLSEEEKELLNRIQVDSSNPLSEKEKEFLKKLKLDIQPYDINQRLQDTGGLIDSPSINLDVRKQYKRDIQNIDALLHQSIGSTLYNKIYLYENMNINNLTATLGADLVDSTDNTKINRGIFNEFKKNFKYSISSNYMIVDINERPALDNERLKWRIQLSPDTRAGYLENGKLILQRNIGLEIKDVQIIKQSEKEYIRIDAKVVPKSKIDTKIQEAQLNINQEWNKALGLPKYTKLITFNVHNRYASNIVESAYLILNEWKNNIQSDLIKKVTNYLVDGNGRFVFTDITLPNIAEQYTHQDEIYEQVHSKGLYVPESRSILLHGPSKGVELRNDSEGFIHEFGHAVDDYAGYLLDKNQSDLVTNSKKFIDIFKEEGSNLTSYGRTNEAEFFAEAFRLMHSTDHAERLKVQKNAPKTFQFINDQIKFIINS
Autofluor counter: counter-screen for toxin protease inhibitors: compound fluorescence; compound autofluorescence counterscreen, microsphere flow cytometry; hits give high values; fluorescence intensity (no concentration beside the values); 360,000 tested, 3.1% active; in the data active = fluorescence intensity above about 16000; inconclusive = no clear call, values can overlap the other calls
Starred values were filed as active, the others as inactive; i = inactive; ? = inconclusive; / = no result given. Only some compounds are listed: those with a hit (about 3.7% of all), similar ones and a draw of the others. Cut-off read from the data, not from the text of the source, unless noted: active = inhibition above about 30%; inconclusive = no clear call, values can overlap the other calls; inactive = below that.

SMILES	BoNT F protease	BoNT-A LC inh2	BJeLR lethal	BH1578 lux ind	Anthrax LF prot	Autofluor counter
Cc1ccc(C)c(NC(=O)CSc2nnc(C)c(=O)n2N)c1	2.2	-1.1	9.7	-0.1	-0.7	2733
CC(C)N(Cc1ccccc1)C(=O)CN1C(=O)c2ccccc2C1=O	7.4	-0.2	-7.4	3.8	-9.6	4105
O=C(/C=C/c1cccc2ccccc12)c1ccncc1	2.5	13.8	70.8*	i	8.8	2658
Nc1ncnc(Nc2cccc(C(F)(F)F)c2)n1	-3.3	?	10.5	-0.2	1.4	17187*
COc1c(F)c(F)c(C(=O)Nc2ccc(N3CCN(Cc4ccccc4)CC3)cc2)c(F)c1F	-11.1	-3.6	18.4	-0.9	-10.1	24627*
O=C1CC(Cc2ccccc2)C(=O)N1c1ccccn1 (configuration not stated)	?	0.0	0.8	i	-3.5	3920
O=C1NC(=S)S/C1=C\c1cccc([N+](=O)[O-])c1	-1.6	0.1	/	-0.8	2.7	3562
Cc1ccc(C2=NCC(=O)N(CC(=O)N3CCCCC3)c3sc(C)c(C)c32)cc1	-4.1	?	4.8	i	-0.3	23432*
COc1cccc(CNc2ncnc3cc(Cl)ccc23)c1	-6.3	0.0	7.1	-0.6	-5.5	3495
Cc1ccc(-n2nnnc2SCn2nnc3ccccc3c2=O)cc1	5.9	0.1	/	-1.2	-5.9	3416
CS(=O)(=O)N(Cc1ccco1)Cc1ccccc1Cl	-0.8	?	0.4	i	0.9	20334*
CCN(CC)c1ccc(/C=N/Nc2nc3ccccc3[nH]2)c(O)c1	-25.8	0.1	60.3*	/	-12.2	2350
COc1ccccc1NCC(=O)N/N=C(\C)c1ccc(Br)s1	7.5	1.0	-11.7	-0.4	-3.1	7476
CCOC(=O)C1C(=O)NC(SCC(N)=O)=C(C#N)C1c1ccccc1OCC (configuration not stated)	-4.8	1.5	-0.5	/	-1.0	9883
COc1cc(F)ccc1-c1csc(C(C)(NC(C)=O)c2ccccc2)n1 (configuration not stated)	1.1	0.1	/	-0.6	1.0	3488
Nc1c(S(=O)(=O)c2ccccc2)c2nc3ccccc3nc2n1/N=C/c1cccc(O)c1	?	0.5	-2.9	i	1.0	4797
CCC(CC)C(=O)Nc1ccc(Sc2ccc([N+](=O)[O-])cc2)cc1	-0.7	2.6	-2.3	-1.0	-2.7	19877*
O=C(CN1C(=O)COc2ccc(Cl)cc21)Nc1ccc2c(c1)OCCO2	-6.2	?	1.6	-0.2	0.8	17358*
CCOC(=O)N1CCN(c2c(F)cc3[nH]c(=S)[nH]c3c2Br)CC1	5.2	0.7	-3.4	-0.3	-0.6	9342
CC(=O)Nc1ccc(NC(=O)CCCCCN2C(=O)c3ccccc3C2=O)cc1	4.4	3.7	1.5	-5.9	-5.6	18712*
CCCCOC(=O)Nc1nnc(COc2ccccc2)s1	-0.5	-1.6	-12.8	-0.2	-4.1	16850*
CN(C)Cc1csc(NC(=O)Nc2ccccc2Cc2ccccc2)n1	-2.7	0.1	/	-0.2	1.1	3793
C=CCNC(=O)CCCc1ccccc1	-2.2	-0.2	4.0	i	-1.4	23759*
O=C(COc1ccc(S(=O)(=O)N2CCOCC2)cc1Cl)NC1CCCCC1	10.5	-0.9	8.5	i	-2.0	4451
CCCCc1cc(=O)oc2c(CN3CCCC3)c(O)ccc12	-3.7	-2.2	2.2	i	-0.2	20462*
SMILES	BoNT F protease	BoNT-A LC inh2	BJeLR lethal	BH1578 lux ind	Anthrax LF prot	Autofluor counter
CC1(C(=O)NCc2ccco2)Cc2c(-c3ccccc3)ccnc2O1 (configuration not stated)	-1.5	-0.2	/	i	2.3	3132
O=C(CC1C(=O)NCCN1C(=S)Nc1ccccc1)Nc1ccc2c(c1)OCCO2 (configuration not stated)	-5.1	-2.9	3.4	i	-1.9	24623*
Cc1sc2ncn(CC(=O)NCc3ccccc3)c(=O)c2c1C	-8.2	0.1	21.4	i	-4.6	4005
Cc1ccc(C)c(NC(=O)CSc2nnc(-c3ccncc3)n2N)c1	-5.0	-5.1	2.7	-2.0	-0.3	21109*
COc1cc2c(c(OC)c1OC)-c1ccc(NCc3ccccc3)c(=O)cc1C(NC(C)=O)CC2 (configuration not stated)	-0.4	1.2	/	-0.7	-3.2	3531
COc1cc2nc(N3CCNCC3)nc(N)c2cc1OC	-4.2	-2.7	2.8	-11.1	-1.3	17344*
Cc1ccc(S(=O)(=O)N2C[C@H]3[C@H]4C(=O)N(c5ccccc5)C(=O)[C@H]4C[C@H](OC(=O)Nc4cccs4)[C@@]3(O)C2)cc1	-5.5	0.3	/	-0.4	4.4	3196
COc1cc(C(O)c2nc(-c3ccc(C)c(C)c3)cs2)ccc1F (configuration not stated)	1.1	0.1	/	0.5	-1.4	4072
COc1ccccc1/C=C1\SC(=S)N(Nc2nc(C)cc(C)n2)C1=O	-6.4	-4.3	-10.9	-0.2	0.1	24819*
CCCCCOC(=O)C(C)Sc1n[nH]c(=O)[nH]c1=O (configuration not stated)	0.1	-0.2	-0.4	-2.1	-2.0	2240
Cc1ccc(NC(=O)NC(=O)CSc2nnnn2C)c(C)c1	0.1	0.0	-1.3	-0.4	-0.8	20545*
N#Cc1c(N)nc2c(c1-c1cccnc1)CCCCC2	-0.7	?	13.0	i	-6.4	21866*
NC(c1csc(NC(=O)Nc2ccc(OC(F)(F)F)cc2)n1)C1CCCCC1 (configuration not stated)	-34.9	0.2	/	-4.5	-6.4	2897
CC1(C)C(c2cccs2)=[N+]([O-])C2(CCCCC/C2=N\O)N1O (configuration not stated)	-4.2	-1.6	7.7	-12.5	-1.1	24784*
COc1ccc(NS(=O)(=O)c2ccc(SC)cc2)c(OC)c1	1.7	6.0	-9.6	-0.4	0.6	21230*
COc1ccc2c(c1)C(C1=C(O)CC(C)(C)CC1=O)C1=C(CC(C)(C)CC1=O)O2 (configuration not stated)	-4.3	-3.8	-2.5	i	-4.0	24480*
CC1(C)CC(=O)CC(C2(O)C(=O)N(Cc3ccccc3)c3ccccc32)O1 (configuration not stated)	-4.5	0.1	7.1	0.6	-3.1	5390
O=C(C(=O)N1CCN(c2ccccc2)CC1)c1cn(CC(=O)N2CCCCCC2)c2ccccc12	2.6	12.3	-7.4	-7.7	8.0	8102
O=C(c1cccs1)N1CCN(CCCc2ccccc2)CC1	-3.8	-2.4	2.0	0.7	-1.8	21596*
O=C(N1CCN(c2cccc(Cl)c2)CC1)C1(S(=O)(=O)c2ccc(Cl)cc2)CC1	10.0	-0.4	-10.9	-0.3	-1.2	3795
CCOC(=O)C1=NN(c2ccccc2C)C2=NC(C)=C(C(=O)OC)C(c3cccs3)N12 (configuration not stated)	5.5	6.6	4.1	i	-10.3	17523*

High-throughput results (PubChem)
